The values that follow come from PubChem BioAssay.

Unmarked numbers belong to inactive results. No rule for the calls is given here.

Sequence of Botulinum neurotoxin type A (Clostridium botulinum) (P0DPI0 whole entry, looked up): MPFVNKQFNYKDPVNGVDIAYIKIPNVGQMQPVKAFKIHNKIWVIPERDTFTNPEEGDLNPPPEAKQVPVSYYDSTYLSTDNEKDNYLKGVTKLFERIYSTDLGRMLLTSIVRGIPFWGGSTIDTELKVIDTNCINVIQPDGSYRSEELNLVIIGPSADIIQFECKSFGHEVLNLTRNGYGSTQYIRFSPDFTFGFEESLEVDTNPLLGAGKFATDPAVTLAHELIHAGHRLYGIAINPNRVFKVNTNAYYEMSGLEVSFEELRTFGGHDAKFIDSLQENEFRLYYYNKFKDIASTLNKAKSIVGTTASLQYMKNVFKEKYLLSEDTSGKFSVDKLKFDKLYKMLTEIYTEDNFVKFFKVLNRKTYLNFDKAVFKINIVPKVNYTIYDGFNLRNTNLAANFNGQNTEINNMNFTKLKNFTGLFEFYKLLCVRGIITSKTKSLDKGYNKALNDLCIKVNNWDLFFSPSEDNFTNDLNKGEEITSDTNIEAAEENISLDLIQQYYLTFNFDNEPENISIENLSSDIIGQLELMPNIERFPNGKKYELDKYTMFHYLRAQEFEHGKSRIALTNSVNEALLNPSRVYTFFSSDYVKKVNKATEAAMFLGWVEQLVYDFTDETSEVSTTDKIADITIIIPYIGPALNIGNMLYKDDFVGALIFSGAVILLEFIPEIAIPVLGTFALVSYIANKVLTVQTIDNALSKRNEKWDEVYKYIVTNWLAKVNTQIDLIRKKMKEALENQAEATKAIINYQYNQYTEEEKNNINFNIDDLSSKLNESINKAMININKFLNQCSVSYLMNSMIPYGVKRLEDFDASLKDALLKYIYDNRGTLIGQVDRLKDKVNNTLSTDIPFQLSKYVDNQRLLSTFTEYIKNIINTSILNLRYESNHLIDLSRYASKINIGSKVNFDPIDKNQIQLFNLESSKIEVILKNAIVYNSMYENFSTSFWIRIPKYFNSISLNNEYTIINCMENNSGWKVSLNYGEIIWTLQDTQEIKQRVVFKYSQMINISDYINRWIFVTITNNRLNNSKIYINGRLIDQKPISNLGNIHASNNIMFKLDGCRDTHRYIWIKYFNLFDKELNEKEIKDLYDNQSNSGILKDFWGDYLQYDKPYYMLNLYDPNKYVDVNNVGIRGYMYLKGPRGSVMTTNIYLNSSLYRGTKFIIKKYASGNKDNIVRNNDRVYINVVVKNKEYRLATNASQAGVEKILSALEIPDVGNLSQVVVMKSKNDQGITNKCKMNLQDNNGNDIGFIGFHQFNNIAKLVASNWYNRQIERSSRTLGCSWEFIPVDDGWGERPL

One assay concerns Botulinum neurotoxin type F light chain protease (Clostridium botulinum). The assay can be described thus: Clostridium botulinum type F light chain protease inhibitors, microsphere substrate cleavage, validation (AID 588459). The note with it: multiplex microsphere protease substrate cleavage assay, flow cytometry; at 10 µM; hits give high values.
As a reminder, the inhibition is the relative decrease from the control value, in per cent. Regarding `CCc1c(C(C)=O)oc2ccc3c(C)cc(=O)oc3c12`, the inhibition was -1.2%.
With `O=C(O)c1ccccc1C(=O)OCCCCOC(=O)c1ccccc1C(=O)O`, the inhibition was 5.9%.
For the compound `COc1cc2c(cc1OC)C(c1cc3ccccc3oc1=O)=NC(C)(C)C2`, the inhibition is 0.9%.
Take `Cc1ccccc1NC(=O)C1(C)Cc2ccccc2C(=O)O1` (stereo not given): the inhibition was 0.3%.
Regarding `CCNC(=O)C12CCC(C)(C(=O)O1)C2(C)C` (stereo not given), the inhibition is -1%.
Same read-out and setting: next, `O=C(O)c1cc2cc(F)ccc2[nH]1`: 5%.
`O=C(O)c1cccnc1Nc1cccc(C(F)(F)F)c1`: the inhibition was 1.8%.
Consider `CN(C)[C@@H]1C(=O)C(C(=O)NCN2CCCC2)=C(O)[C@@]2(O)C(=O)C3=C(O)c4c(O)cccc4[C@@](C)(O)C3CC12` (stereo not given in full), for which the inhibition was -4.8%.
On the same count and under the same terms, next, `COc1cc(CNCCc2c[nH]c3ccccc23)cc(Cl)c1OCC(N)=O`: -3.4%; `CSCC[C@H](NC(=O)NC1CCCC1)C(=O)O`: 0.9%.
Consider `O=C1CCCCCN1Cc1ccccc1`, for which the inhibition is -3.6%.
Take `COc1ccc(/C=N\NC(=O)CCc2c(C)n[nH]c2C)c(OC)c1OC`: the inhibition was -0.8%.
For the compound `CCOCCCNCc1cn(-c2ccc(F)cc2F)nc1-c1ccccc1C`, the inhibition was -0.4%.
For the compound `CCOc1ccccc1Oc1coc2cc(OCC(=O)O)ccc2c1=O`, the inhibition is 0%.
In the case of `C[C@]12CCC(=O)C=C1CC[C@@H]1[C@@H]2C(=O)C[C@@]2(C)[C@H]1CC[C@]2(O)C(=O)CO`, the inhibition was -4.6%.
Take `COc1ccccc1CCn1cnc2c3cc(C)ccc3n(C)c2c1=O`: the inhibition was -0.5%.
Take `CCN(CC)c1ccc([C@H]2[C@@H]3CCCC[C@]3(O)CCN2CC(=O)NCc2ccco2)cc1`: the inhibition was -1.2%.
For the compound `Cc1cccc(Nc2ncccc2C(=O)O)c1C`, the inhibition was -2.7%.
As to `CCC(CO)NCCNC(CC)CO` (stereo not given), the inhibition was 0.2%.
As for `CCC1CCc2c(sc(NC(=O)c3cccnc3)c2C(N)=O)C1` (stereo not given), the inhibition is -4.8%.
Consider `COc1ccc(-c2nc(NC(C)=O)sc2-c2ccc(OC)cc2)cc1`, for which the inhibition is 3%.
With `COC(=O)c1cc(-c2c(C)oc3cc(OC)ccc3c2=O)c(C)o1`, the inhibition was -0.4%.
Same read-out and setting: the figure for `O=P(c1ccccc1)(c1ccccc1)c1nc(-c2ccc(Cl)cc2)oc1N1CCOCC1` is -1%; for `CC1(C)NC(C(=O)O)Cc2c1[nH]c1ccccc21` (stereo not given) it is -1.6%; for `FC(F)(F)c1ccc(-c2noc(CN3CCCN(C4CCCCC4)CC3)n2)cc1` it is -2%.
Take `COc1ccc2c3c([nH]c2c1)C1(NCC3)C(=O)Nc2ccccc21` (stereo not given): the inhibition was -3%.
For `COc1cc(C(=O)NCCCCCC(=O)O)cc(OC)c1OC`, the inhibition was 1.3%.
Same read-out and setting: the figure for `N=C(N)c1ccc(OCCCCCOc2ccc(C(=N)N)cc2)cc1` is 0.7%; for `O=C(Nc1ccccc1)c1ccccc1CCc1ccccc1` it is 0.9%; for `CC(C)=CCCC(C)CN1CCC(N2CCC(C(=O)N3CCCC3)CC2)CC1` (stereo not given) it is 1.8%.
With `CCCC(=O)Nc1ccccc1NC(C)=O`, the inhibition is 1.4%.
Consider `c1ccc(CNc2ncnc3nc[nH]c23)cc1`, for which the inhibition was -7.5%.
Regarding `O=C(c1cc2cc(Br)ccc2o1)N1CCCC1`, the inhibition is -9.1%.
Same read-out and setting: next, `COc1cccc(N2C(=O)[C@H]3C(C(=O)c4cnccn4)=NN[C@H]3C2=O)c1`: 3%.
`O=C1OCCN1/N=C/c1ccc([N+](=O)[O-])o1`: the inhibition is 2.9%.
Still for that read-out and setting: the figure for `O=S(=O)(NCCCCCNS(=O)(=O)c1ccccc1)c1ccccc1` is 0.4%; for `CCOc1ccc(NC(=O)N[C@@H](CCSC)C(=O)OC)cc1` it is -0.6%; for `Clc1ccc(Cn2c(CN3CCCC3)nc3ccccc32)cc1` it is -2.6%.
The same measure, in the same setting: the figure for `Oc1[nH]c2ccccc2c1N=Nc1ccccc1` is -2.7%; for `C[C@]12CC[C@@H]3c4ccc(O)cc4CC[C@H]3[C@@H]1CC[C@@H]2OC(=O)CCC(=O)O` it is -0.1%.

The next assay addresses Botulinum neurotoxin type A (Clostridium botulinum) (UniProt P0DPI0). The assay can be described thus: BoNT/A light chain protease inhibitors, biochemical, multiplex microsphere flow cytometry, validation set (AID 588460). Conditions: at 10 µM, hits give high values.
For `CCc1c(C(C)=O)oc2ccc3c(C)cc(=O)oc3c12`, the inhibition was -2.4%.
For `O=C(O)c1ccccc1C(=O)OCCCCOC(=O)c1ccccc1C(=O)O`, the inhibition was -0.6%.
Take `COc1cc2c(cc1OC)C(c1cc3ccccc3oc1=O)=NC(C)(C)C2`: the inhibition was 0%.
Regarding `Cc1ccccc1NC(=O)C1(C)Cc2ccccc2C(=O)O1` (stereo not given), the inhibition was 0.5%.
In the case of `CCNC(=O)C12CCC(C)(C(=O)O1)C2(C)C` (stereo not given), the inhibition was -1%.
Turning to `O=C(O)c1cc2cc(F)ccc2[nH]1`, the inhibition is 2.4%.
Turning to `O=C(O)c1cccnc1Nc1cccc(C(F)(F)F)c1`, the inhibition was 0.3%.
For the compound `CN(C)[C@@H]1C(=O)C(C(=O)NCN2CCCC2)=C(O)[C@@]2(O)C(=O)C3=C(O)c4c(O)cccc4[C@@](C)(O)C3CC12` (stereo not given in full), the inhibition was -5.7%.
On the same count and under the same terms, next, `COc1cc(CNCCc2c[nH]c3ccccc23)cc(Cl)c1OCC(N)=O`: 0%.
On the same count and under the same terms, the figure for `CSCC[C@H](NC(=O)NC1CCCC1)C(=O)O` is 0.2%; for `O=C1CCCCCN1Cc1ccccc1` it is -1.9%.
Consider `COc1ccc(/C=N\NC(=O)CCc2c(C)n[nH]c2C)c(OC)c1OC`, for which the inhibition is 0.3%.
The same measure, in the same setting: next, `CCOCCCNCc1cn(-c2ccc(F)cc2F)nc1-c1ccccc1C`: -1.9%.
On to `CCOc1ccccc1Oc1coc2cc(OCC(=O)O)ccc2c1=O`, for which the inhibition is 1.4%.
Same read-out and setting: next, `C[C@]12CCC(=O)C=C1CC[C@@H]1[C@@H]2C(=O)C[C@@]2(C)[C@H]1CC[C@]2(O)C(=O)CO`: -1.7%; `COc1ccccc1CCn1cnc2c3cc(C)ccc3n(C)c2c1=O`: -1%.
For the compound `CCN(CC)c1ccc([C@H]2[C@@H]3CCCC[C@]3(O)CCN2CC(=O)NCc2ccco2)cc1`, the inhibition was 0.9%.
As to `Cc1cccc(Nc2ncccc2C(=O)O)c1C`, the inhibition is -1.6%.
On to `CCC(CO)NCCNC(CC)CO` (stereo not given), for which the inhibition was 1.5%.
Same read-out and setting: next, `CCC1CCc2c(sc(NC(=O)c3cccnc3)c2C(N)=O)C1` (stereo not given): -2.3%.
As for `COc1ccc(-c2nc(NC(C)=O)sc2-c2ccc(OC)cc2)cc1`, the inhibition was 1%.
In the case of `COC(=O)c1cc(-c2c(C)oc3cc(OC)ccc3c2=O)c(C)o1`, the inhibition is -2%.
On the same count and under the same terms, the figure for `O=P(c1ccccc1)(c1ccccc1)c1nc(-c2ccc(Cl)cc2)oc1N1CCOCC1` is -1.2%.
Take `CC1(C)NC(C(=O)O)Cc2c1[nH]c1ccccc21` (stereo not given): the inhibition was 1%.
`FC(F)(F)c1ccc(-c2noc(CN3CCCN(C4CCCCC4)CC3)n2)cc1`: the inhibition is -1.4%.
Take `COc1ccc2c3c([nH]c2c1)C1(NCC3)C(=O)Nc2ccccc21` (stereo not given): the inhibition was -0.7%.
With `COc1cc(C(=O)NCCCCCC(=O)O)cc(OC)c1OC`, the inhibition is -0.4%.
With `N=C(N)c1ccc(OCCCCCOc2ccc(C(=N)N)cc2)cc1`, the inhibition is -1.6%.
Turning to `O=C(Nc1ccccc1)c1ccccc1CCc1ccccc1`, the inhibition is -3.7%.
As to `CC(C)=CCCC(C)CN1CCC(N2CCC(C(=O)N3CCCC3)CC2)CC1` (stereo not given), the inhibition was -0.4%.
As to `CCCC(=O)Nc1ccccc1NC(C)=O`, the inhibition was 0.3%.
The same measure, in the same setting: the figure for `c1ccc(CNc2ncnc3nc[nH]c23)cc1` is -1.3%.
Same read-out and setting: next, `O=C(c1cc2cc(Br)ccc2o1)N1CCCC1`: -4.2%; `COc1cccc(N2C(=O)[C@H]3C(C(=O)c4cnccn4)=NN[C@H]3C2=O)c1`: -0.2%.
Take `O=C1OCCN1/N=C/c1ccc([N+](=O)[O-])o1`: the inhibition is -0.4%.
For the compound `O=S(=O)(NCCCCCNS(=O)(=O)c1ccccc1)c1ccccc1`, the inhibition is -0.1%.
The same measure, in the same setting: next, `CCOc1ccc(NC(=O)N[C@@H](CCSC)C(=O)OC)cc1`: -1.8%.
`Clc1ccc(Cn2c(CN3CCCC3)nc3ccccc32)cc1`: the inhibition was -1%.
For the compound `Oc1[nH]c2ccccc2c1N=Nc1ccccc1`, the inhibition is -0.4%.
Same read-out and setting: next, `C[C@]12CC[C@@H]3c4ccc(O)cc4CC[C@H]3[C@@H]1CC[C@@H]2OC(=O)CCC(=O)O`: -0.4%.
